# PMC5913336, “True equilibrium measurement of transcription factor-DNA binding affinities using automated polarization microscopy”
# Molecular target: T1, Eip93f (Drosophila melanogaster, UniProt Q9VD60 752-830)
# T1 sequence: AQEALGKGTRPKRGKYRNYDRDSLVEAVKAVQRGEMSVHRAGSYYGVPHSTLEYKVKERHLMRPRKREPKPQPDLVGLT
# Experiment: FP; 33 mM phosphate pH 7.0, 90 mM NaCl, 0.01% Tween 20, 0.1 mM DTT, 0.5% agarose; room temperature
# Details: tags: N-GST (pGEX-6P-1, kept); dsDNA, one strand shown
Sequence,binding signal,Kd [nM]
CAAAGCCGAAAATCG,1.57 Kd / Kd of best base at the position,
CACAGCCGAAAATCG,1.26 Kd / Kd of best base at the position,
CATAGCCGAAAATCT,1.07 Kd / Kd of best base at the position,
CATAGCCGAAAGTCG,2.41 Kd / Kd of best base at the position,
CATATCCGAAAATCG,1.8 Kd / Kd of best base at the position,
CATAGCCTAAAATCG,1.82 Kd / Kd of best base at the position,
CATAGCCGCAAATCG,20 Kd / Kd of best base at the position,
CATAGCCGAAAAACG,1.54 Kd / Kd of best base at the position,
CATCGCCGAAAATCG,2.02 Kd / Kd of best base at the position,
CATAGCCGAAACTCG,2.54 Kd / Kd of best base at the position,
CATAGCCAAAAATCG,1.28 Kd / Kd of best base at the position,
CATAACCGAAAATCG,1.73 Kd / Kd of best base at the position,
CATAGCAGAAAATCG,23.3 Kd / Kd of best base at the position,
CATAGCCGAACATCG,5.65 Kd / Kd of best base at the position,
CATAGCCGAAAATCG,,~14.5
CATTGCCGAAAATCG,1.02 Kd / Kd of best base at the position,
CATAGCCGAGAATCG,22.5 Kd / Kd of best base at the position,
CATACCCGAAAATCG,1.36 Kd / Kd of best base at the position,
CAGAGCCGAAAATCG,1.49 Kd / Kd of best base at the position,
CCTAGCCGAAAATCG,1.59 Kd / Kd of best base at the position,

Sequence,binding signal,Kd [nM]
CATAGCCGACAATCG,20.2 Kd / Kd of best base at the position,
GATAGCCGAAAATCG,1.29 Kd / Kd of best base at the position,
CATAGCCGAAAATCA,1.07 Kd / Kd of best base at the position,
CATAGTCGAAAATCG,1.92 Kd / Kd of best base at the position,
CATAGCCGTAAATCG,13.1 Kd / Kd of best base at the position,
CATAGCCGAAAATTG,1.35 Kd / Kd of best base at the position,
CATAGCTGAAAATCG,4.47 Kd / Kd of best base at the position,
CTTAGCCGAAAATCG,1.14 Kd / Kd of best base at the position,
CATAGCCGAAAACCG,1.78 Kd / Kd of best base at the position,
CATAGCCGAAAATAG,1.65 Kd / Kd of best base at the position,
CATAGCCGAATATCG,2.21 Kd / Kd of best base at the position,
CATAGCCGAAAATCC,1.04 Kd / Kd of best base at the position,
CATAGACGAAAATCG,3.01 Kd / Kd of best base at the position,
CATAGCCGAAGATCG,9.46 Kd / Kd of best base at the position,
CATAGCCCAAAATCG,1.29 Kd / Kd of best base at the position,
CATAGCGGAAAATCG,16.4 Kd / Kd of best base at the position,
CATAGCCGGAAATCG,7 Kd / Kd of best base at the position,
CATAGCCGAAAATGG,1.42 Kd / Kd of best base at the position,
TATAGCCGAAAATCG,1.35 Kd / Kd of best base at the position,
CATAGCCGAAAAGCG,1.89 Kd / Kd of best base at the position,
